The nature of assay [1]: A CellTox Green Cytotoxicity Assay to monitor cytotoxicity in HEK293 cells - 8 hour (AID 1224884). Further: nearly all actives have a fitted effect of over 35% in size. Further: potency means the concentration at half of the fitted maximal effect. In a few lines: (§1)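 Cells (HEK293, 600/well) and dye reagent are dispensed together. After 5 h at 37 C, 23 nL compound is pinned in. Plates stay at 37 C for 40 h with fluorescence read at 0h, 8h, 16h, 24h, 32h and 40h.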
Assay [2] can be described thus: qHTS RealTime-Glo MT Cell Viability Assay in HepG2 cells - 16 hour (AID 1224885). Further: nearly all actives have a fitted effect of over 50% in size. Further: potency means the concentration at half of the fitted maximal effect. In a few lines:
(§2)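 qHTS, HepG2, 600 cells/well, RealTime-Glo (NanoLuc + prosubstrate) added with cells; 5 h preincubation; DMSO compound addition; 37 C; luminescence at 0/8/16/24/32/40 h.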
A general note: In qHTS, concentration-response curves come from the screen itself.

Assay [3] can be described thus: qHTS RealTime-Glo MT Cell Viability Assay in HEK293 cells - 24 hour (AID 1224886). Further: nearly all actives have a fitted effect of over 50% in size. Further: potency means the concentration at half of the fitted maximal effect. An outline of the steps:
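Assay medium contained NanoLuc luciferase plus cell-permeant prosubstrate, added with HEK293 cells at 600 cells/well. After 5 h at 37 C/5% CO2 compounds were added; plates stayed at 37 C for 40 h with serial luminescence reads.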

Assay [4] in a line: qHTS RealTime-Glo MT Cell Viability Assay in HEK293 cells - 8 hour (AID 1224887). Further: nearly all actives have a fitted effect of over 50% in size. Further: potency means the concentration at half of the fitted maximal effect. In a few lines:
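Real-time viability in HEK293: signal arises when living cells convert a prosubstrate for NanoLuc in the medium, so luminescence tracks viable cell number. Compound (23 nL, DMSO) added 5 h post-seeding; kinetic reads at 0–40 h, 37 C.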

Assay [5] can be described thus: A CellTox Green Cytotoxicity Assay to monitor cytotoxicity in HEK293 cells - 16 hour (AID 1224888). Further: nearly all actives have a fitted effect of over 35% in size. Further: potency means the concentration at half of the fitted maximal effect. In a few lines:
as §1

The nature of assay [6]: qHTS RealTime-Glo MT Cell Viability Assay in HepG2 cells - 0 hour (AID 1224889). Further: nearly all actives have a fitted effect of over 50% in size. Further: potency means the concentration at half of the fitted maximal effect. In a few lines: as §2
Assay [7] in a line: A CellTox Green Cytotoxicity Assay to monitor cytotoxicity in HepG2 cells - 8 hour (AID 1224890). Further: nearly all actives have a fitted effect of over 45% in size. Further: potency means the concentration at half of the fitted maximal effect. In a few lines: (§3)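 Cells and non-lytic dye reagent are dispensed together (600 HepG2 cells/well) and incubated 5 h before DMSO compound transfer. Kinetic fluorescence is then recorded in the same wells during 40 h at 37 C.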
A short description of assay [8]: qHTS assay to identify small molecule antagonists of the estrogen receptor alpha (ER-alpha) signaling pathway using the BG1 cell line in the presence of 0.1 nM 17-beta-estradiol - cell viability counter screen (AID 1259241). Further: nearly all actives have a fitted effect of over 40% in size. Further: potency means the concentration at half of the fitted maximal effect. An outline of the steps: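 VM7Luc4E2, 4,000 cells/well, phenol red-free medium + 10% charcoal-stripped FBS; 24 hr plating; cpd + 0.1 nM E2 final, 22 hr 37C/5% CO2; CellTiter-Fluor 30 min, fluorescence.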

Assay [9] in a line: qHTS assay to identify small molecule antagonists of the androgen receptor (AR) signaling pathway using the MDA cell line in the presence of 0.5 nM R1881 - cell viability counter screen (AID 1259242). Further: nearly all actives have a fitted effect of over 45% in size. In a few lines: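 Steps: plate MDA-kb2 cells, rest 5 hr at 37C without CO2; pin in compounds in DMSO; add R1881 to 0.5 nM final; incubate 16 hr; add CellTiter-Fluor, 30 min; read fluorescence.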

A short description of assay [10]: A CellTox Green Cytotoxicity Assay to monitor cytotoxicity in HepG2 cells - 32 hour (AID 1224883). Further: nearly all actives have a fitted effect of over 50% in size. An outline of the steps:
as §3

Results filed as inconclusive are left out. Activity calls are given as the source filed them. The call rests on the fitted dose curve; in most records, active means well fitted curve in the direction sought with a large enough effect in the repeat runs; inconclusive means weak or mixed curves; inactive means no such curve, though single readings can be large; an effect the other way counts as inactive or inconclusive.

On to `C=C(C)C(=O)OCC(O)COc1ccc(C(C)(C)c2ccc(OCC(O)COC(=O)C(=C)C)cc2)cc1` (stereo unspecified), for which the Potency result in [1], in [5], in [6] and in assay [7] was “inactive” throughout. Also, the Potency was 19.5 µM (active) in assay [2], 11 µM (active) in [3], 11 µM (active) in assay [4] and 27.3 µM (active) in assay [8].
Consider `CCCCC(CC)COP(=O)(O)OCC(CC)CCCC` (stereo unspecified), for which the Potency result in assay [1], in assay [2], in assay [6], in assay [7], in [8] and in [9] was “inactive” each time. For the same molecule, the Potency in [5] is 38.9 µM (active).
`N=C1N=C(N)c2ccccc21`: the Potency entry in [1], in assay [4], in [5], in [6], in assay [8] and in [9] was “inactive” each time. The Potency in [3] is 24.5 µM (active).
Take `Cc1cccc2c1cc1ccc3cccc4ccc2c1c34`: the Potency entry in assay [10], in assay [6], in [7] and in [8] was “inactive” each time.
Regarding `O=c1[nH]sc2cc(Cl)ccc12`, the Potency entry in [1], in [4], in assay [5], in assay [6], in [8] and in assay [9] was “inactive” in each case.
With `CCC(CN)=C(c1ccccc1)c1ccccc1`, the Potency result in [1], in [3], in [4], in assay [5], in assay [6] and in assay [8] was “inactive” in each case.
For `O=C(Nc1cccc(Cl)c1)OCC#CCCl`, the Potency result in [1], in assay [5], in assay [6] and in assay [7] was “inactive” throughout. Further, the results for the Potency in [2], in assay [4] and in assay [8] were 43.6 µM (active), 43.6 µM (active) and 61.1 µM (active), respectively.
`CCc1cc(SCc2sc(-c3ccc(C(F)(F)F)cc3)nc2CN2CCN(c3ccc(OC)cc3)CC2)ccc1OCC(=O)O`: the Potency result in assay [10], in assay [5], in [6] and in assay [8] was “inactive” throughout.
Take `Cc1c(C)c2c(c(C)c1OC(=O)CCC(=O)O)CC[C@@](C)(CCC[C@H](C)CCC[C@H](C)CCCC(C)C)O2`: the Potency result in assay [1], in [2], in assay [4], in [5] and in assay [8] was “inactive” each time.
With `S=c1[nH]c2ccccc2s1`, the Potency entry in assay [2], in assay [3], in assay [6], in [8] and in assay [9] was “inactive” throughout.
On to `CS(=O)(=O)CCNCc1ccc(-c2ccc3ncnc(Nc4ccc(OCc5cccc(F)c5)c(Cl)c4)c3c2)o1`, for which the Potency in assay [2] was 21.3 µM (active); in assay [4], 21.3 µM (active); in assay [6], 8.49 µM (active). Further, the Potency entry in assay [5] and in assay [7] was “inactive” each time.
On to `Oc1ccc(C2(c3ccc(O)cc3)CC3CC2C2CCCC32)cc1` (stereo unspecified), for which the Potency entry in assay [2], in assay [5], in assay [6], in assay [7] and in [8] was “inactive” throughout. Besides, in assay [3], the Potency is 41.9 µM (active).
For `O=Cc1cc(O)ccc1Br`, the Potency result in assay [1], in assay [2], in [4], in assay [5], in assay [6] and in assay [7] was “inactive” each time. The Potency result in assay [8] and in [9] was “inactive” throughout.
Turning to `Nc1c(Cl)cc(Cl)cc1Cl`, the Potency in [1] and in assay [5] was 21.6 µM (active) throughout. The Potency result in assay [2], in assay [3], in [6], in [7], in assay [8] and in [9] was “inactive” each time.
As for `CCc1cc(Cc2cc(CC)c(N)c(CC)c2)cc(CC)c1N`, the Potency entry in assay [2], in assay [5], in [6], in [7], in assay [8] and in assay [9] was “inactive” throughout. The Potency in assay [3] and in [4] was 27.5 µM (active) each time.
For `CCCC(C)c1ccccc1O` (stereo unspecified), the Potency result in assay [1], in assay [2], in [3], in assay [4], in [6] and in [8] was “inactive” throughout.
`Cc1cc2c(cc1C(F)(F)F)N(C(=O)Nc1ccc(Oc3cccnc3C)nc1)CC2`: the Potency entry in assay [1], in [2], in assay [4], in assay [5], in assay [6] and in assay [7] was “inactive” each time. Moreover, in assay [8], the Potency result is “inactive”.
As to `N#CSc1ccc(N)c([N+](=O)[O-])c1`, the Potency result in assay [2], in assay [5] and in assay [6] was “inactive” in each case. Also, the Potency in [3] is 49.3 µM (active).
For the molecule `CC(C)(C)CC(C)(C)c1ccc(O)c(Cc2ccc(Cl)cc2Cl)c1`, the Potency entry in [1] and in [6] was “inactive” each time.
Turning to `COc1cc(-c2nc(NC(=O)c3cc4cc(C)cc(C)c4n3CC(=O)O)sc2CCC2CCCCC2)c(OC)cc1Cl`, the results for the Potency in assay [2], in [3] and in assay [7] were 35.7 µM (active), 40 µM (active) and 40 µM (active), respectively. Further, the Potency entry in assay [4], in [5] and in assay [8] was “inactive” throughout.
`CCCCN(CCCC)c1ccc(C(=O)c2ccccc2C(=O)O)c(O)c1`: the Potency entry in [3], in assay [4], in assay [6], in assay [8] and in [9] was “inactive” each time.
On to `OCc1c[nH]c2ccccc12`, for which the Potency result in [2], in assay [6], in assay [8] and in [9] was “inactive” each time.
For `CC(C)OC(=O)c1cc2c(OCC(O)CNC(C)(C)C)cccc2[nH]1` (stereo unspecified), the Potency result in [2], in assay [6], in assay [7], in [8] and in assay [9] was “inactive” in each case. In addition, the Potency in assay [3] and in [4] was 9.52 µM (active) throughout.
As for `O=C1CCCCCN1SSN1CCCCCC1=O`, the Potency result in assay [1], in assay [3], in assay [4], in assay [5], in assay [6] and in assay [7] was “inactive” in each case. Besides, the Potency entry in [8] and in assay [9] was “inactive” throughout.
As to `CCCC/C=C/CCCCO`, the Potency entry in assay [2], in assay [3], in assay [4], in [5], in assay [6] and in assay [7] was “inactive” in each case. In assay [8], the Potency result was “inactive”.
On to `O=[N+]([O-])c1cc(Cl)c(Cl)c(Cl)c1Cl`, for which the Potency entry in [1], in [2], in assay [3], in [5] and in assay [6] was “inactive” in each case. Further, the Potency in assay [8] is 68.3 µM (active).
